# Screening results: PubChem BioAssay, several laboratories
# SENP7 inh: SENP7 protease inhibition; AID 434973; inhibition, % at 5 µM; 330,000 compounds, 1.5% hits; recombinant SENP7, Z-RLRGG-aminoluciferin luminescence, 40 min;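 active = inhibition above about 50% at the single test dose, limit read from the data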
# SENP8 block-1: blocks human SENP8 cleavage of Nedd8 substrate; recombinant SENP8, Nedd8 substrate fluorescence; inhibition, % at 20 µM; 360,000 compounds, 0.64% hits; AID 602440; in the data active = inhibition mostly above about 40%, no sharp cut-off; inactive = mostly below about 27%
# SENP8 block-2: SENP8 protease inhibition; inhibition, % at 10 µM; 330,000 compounds, 1.2% hits; purified SENP8, Z-RLRGG-aminoluciferin cleavage, luminescence; in the data active = inhibition above about 50%
# HSP90 refold inh: blocks HSP90-mediated luciferase refolding in reticulocyte lysate; Rabbit reticulocyte lysate, luciferase refolding luminescence, 3 h; inhibition, % at 5.6 µM; 290,000 compounds, 0.91% hits; AID 1789;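 active = inhibition above the screen-wide mean plus 3 SD, computed separately per campaign, cut at about 16% in these data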;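 also: inhibitors lower the luminescence because luciferase stays unfolded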
# SENP6 block: inhibitors of human SENP6 protease | inhibition, % at 10 µM | Q9GZR1 | Recombinant SENP6 catalytic domain, aminoluciferin luminescence | 330,000 compounds, 1.8% hits;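 active = inhibition above about 50% at the single tested dose, limit read from the data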
# Target sequence (Q9GZR1 628-1112 limits assumed): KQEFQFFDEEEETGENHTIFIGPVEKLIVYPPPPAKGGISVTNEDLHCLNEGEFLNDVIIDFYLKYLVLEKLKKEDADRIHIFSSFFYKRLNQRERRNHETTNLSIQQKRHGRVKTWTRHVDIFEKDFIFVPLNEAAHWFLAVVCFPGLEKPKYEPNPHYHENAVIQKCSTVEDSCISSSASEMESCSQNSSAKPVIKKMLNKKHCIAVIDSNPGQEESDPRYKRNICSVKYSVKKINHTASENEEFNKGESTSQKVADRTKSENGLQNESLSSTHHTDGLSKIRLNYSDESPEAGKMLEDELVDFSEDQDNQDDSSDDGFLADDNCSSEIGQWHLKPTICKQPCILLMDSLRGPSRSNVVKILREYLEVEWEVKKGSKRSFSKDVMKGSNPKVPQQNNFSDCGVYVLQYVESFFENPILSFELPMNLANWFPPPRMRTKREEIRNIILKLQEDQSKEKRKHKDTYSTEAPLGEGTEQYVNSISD
# Hits are given with their value; 0 = inactive; - = no result shown. Rows were chosen to be rich in hits. Some 2.7% of all compounds tested hit in one or more screens of this group.
SMILES,SENP7 inh,SENP8 block-1,SENP8 block-2,HSP90 refold inh,SENP6 block
CC(C)CN1CCN(Cc2ccc(Oc3ncccn3)cc2)CC1CCO (stereo not drawn),0,0,0,16,0
O=c1[nH]c2c(oc3ccccc32)c(=O)n1Cc1ccccc1,0,0,0,0,0
COc1cccc2c1C(=O)c1c(O)c3c(c(O)c1C2=O)CC(O)(C(C)=O)CC3OC1CC(N(C)C)C(O)C(C)O1 (stereo not drawn),-,49,-,-,-
Cn1c(=O)cc(OCCCC(=O)Nc2cccnc2)c2ccccc21,0,0,0,0,0
N#C/C(=C(/O)c1ccc(F)cc1)c1nc2ccccc2s1,51,0,82,0,87
CN(C)S(=O)(=O)Oc1ccccc1C(=O)Nc1ccc(F)cc1F,0,0,0,0,0
CN(C)[C@H]1N(C(=O)c2ccc(Br)cc2)N=C2c3ccccc3S(=O)(=O)N21,0,0,0,0,0
COc1cc(SC)ccc1C(=O)Nc1cccc(C)n1,0,0,0,0,0
Brc1cc2c(cc1/C=N/Nc1nc3ccccc3s1)OCO2,0,0,0,0,0
CC(=O)c1sc(NC(=O)c2ccco2)nc1-c1ccccc1,0,0,0,0,0
Cc1occc1-c1nnc(SCc2nc3ccccc3c(=O)n2CC#N)n1C,0,0,0,0,0
COc1cccc(OCC(=O)NNC(=O)c2ccc(-c3ccccc3)cc2)c1,0,0,0,0,0
Cc1csc(NC(=O)CSCC(=O)O)c1-c1nc2ccccc2s1,0,0,0,0,0
O=C(NCc1ccc(Cl)cc1)N1CCc2ccccc2C1,0,0,0,0,0
CCN(CC)CCCNC(=O)CNC(=O)c1nn(-c2ccc(OC)c(OC)c2)c(=O)c2ccccc12,0,0,0,0,0
Cc1cccc(NC(=O)c2cnc3ccccn3c2=O)c1,67.2,0,66.7,0,81.0
CNC(=O)c1ccc(OC2CSC2)cc1,0,0,0,0,0
COC(=O)c1ccc(NC(=O)C(=O)N2CCCC2)cc1,0,0,0,16.5,0
CCN1C(=O)C(=CC=CN(C)c2ccccc2)SC1=S,-,62.5,-,-,-
O=C(NCc1ccc(Cl)cc1)c1cc2ccccn2n1,0,0,0,0,0
CC1CCCN(c2ccc(/C=C(\C#N)c3nn(-c4ccccc4)c(N)c3C#N)cc2[N+](=O)[O-])C1 (stereo not drawn),0,47,0,0,0
CCOc1cccc(CNCCO)c1OCc1ccc(Cl)cc1Cl,0,0,0,0,0
Cn1cccc1/C=C1\SC(=S)N(NC(=O)c2ccccc2O)C1=O,0,47,0,0,0
O=C(Cc1ccccc1)N/N=C/c1cc(Br)cc(Br)c1O,0,0,0,16,0
CNC(=O)CN1C(=O)C2C3C=CC(C3)C2C1=O (stereo not drawn),0,0,0,0,0
SMILES,SENP7 inh,SENP8 block-1,SENP8 block-2,HSP90 refold inh,SENP6 block
Brc1cc2c(cc1-c1nc3ccccc3s1)OCO2,0,0,0,0,0
O=c1cc(-c2ccccc2)nc(Cc2c(Cl)cccc2Cl)[nH]1,0,0,0,0,0
COc1cc(CCNC2=CC(=O)c3ncccc3C2=O)ccc1O,-,97,-,-,-
COC(=O)CCN1CCc2cc(N=Nc3ccc([N+](=O)[O-])cc3)ccc21,80,0,0,0,0
CC(=O)N(C1=C(Cl)C(=O)c2ccccc2C1=O)C1CCCCC1,0,0,0,0,51.0
FC(F)(F)COc1nc(N/N=C/c2cccnc2)nc(N2CCCCC2c2ccccn2)n1 (stereo not drawn),0,0,0,0,0
O=C1C(NS(=O)(=O)c2ccc(Cl)cc2)=C(N2CCCCC2)C(=O)c2ccccc21,0,45.9,0,0,0
O=[N+]([O-])c1ccc(O)c(/C=N/Nc2ccc(Cl)nn2)c1,0,0,0,0,54
COc1ccc(-c2c(-c3ccccc3)c(C(=O)C(=O)NCCCN(C)C)n3ccc4cc(OC)c(OC)cc4c23)cc1OC,0,0,0,0,0
CC(/C=C1\SC(=S)N(NC(=O)c2ccc(C)cc2)C1=O)=C\c1ccccc1,0,40,0,0,0
O=c1c2ccccc2c(C=Nc2cccc(S(=O)(=O)NC3=NCCCCC3)c2)c(O)n1Cc1ccccc1,0,0,0,0,53
C[C@]12CCC[C@H](O1)c1c(cc3c(c1O)C(=O)c1c(O)cc(O)cc1C3=O)O2,0,58,0,-,0
Cn1ncc(Br)c1C(=O)NC1CCCCCCC1,0,0,0,0,0
CC(=O)N1CCc2cc(Br)cc(S(=O)(=O)NCCCN3CCC(C)CC3)c21,0,0,0,0,0
O=C(C1CCC(=O)N(C2CCCC2)C1)N1CCC(Oc2cccc(F)c2)CC1 (stereo not drawn),0,0,0,0,0
Cc1ccc(Nc2c([N+](=O)[O-])ccc3c2=NC2(CCCCC2)N=3)cc1,0,44,0,0,0
O=C1c2cc(CO)cc(O)c2C(=O)c2c(O[C@@H]3OC(CO)[C@@H](O)[C@@H](O)[C@@H]3O)cccc21 (stereo partly drawn),0,54,0,-,0
COc1cc(OC)c(C(=O)/C=C/c2ccccc2)c(O)c1O,0,45.3,0,-,0
O=C1NNC(c2ccccc2)=N/C1=C\c1ccccc1,0,47,0,0,0
Cc1cc(C)c2c(n1)SCC(=O)N2CC(=O)Nc1ccccc1Cl,0,0,0,0,0
COc1ccc(-c2csc3ncnc(N4CCN(c5ccc(OC)cc5)CC4)c23)cc1,0,0,0,0,0
O=C(c1ccc(Br)o1)N1CCc2ccccc21,95.1,-,92.9,0,94.3
CC(=O)[C@@H]1[C@@H]2C(=O)N(C3CCCCC3)C(=O)[C@@H]2C2c3ccccc3C=CN21 (stereo partly drawn),0,-,0,0,54.9
Oc1ccc(Cl)cc1-c1cc(-c2cccc(Br)c2)n[nH]1,0,0,0,0,0
O=C(NCc1ccccn1)C1CCCN(S(=O)(=O)c2cc(Cl)ccc2Cl)C1 (stereo not drawn),-,43.0,-,-,-
SMILES,SENP7 inh,SENP8 block-1,SENP8 block-2,HSP90 refold inh,SENP6 block
CCOc1ccc(N(CC(=O)NCCc2ccccc2)C(=O)CCC(=O)Nc2cc(C)ccn2)cc1,0,0,0,0,0
Cc1cc(C)c2nc(-n3nc(C)cc3N)cc(C)c2c1,0,0,0,0,0
CC(C)CC(=O)N1CCN(c2ccc([N+](=O)[O-])c(NCc3ccccc3)c2)CC1,0,54,0,0,0
Nc1ccc(N2CCN(C(=O)c3cccs3)CC2)cc1,0,50,0,0,0
CCn1c2c(c3cc(Cl)ccc31)CCCC2=O,0,0,0,64,0
Brc1cc2c(cc1C1Nc3ccccc3C3C=CCC31)OCO2 (stereo not drawn),0,40,0,0,0
COC1=C(Br)C(=O)c2ncccc2C1=O,-,104.7,-,-,-
C(=N\Nc1nc2ccccc2s1)/c1ccc2c(c1)OCO2,89,0,55,0,67
Oc1ccc(N=Nc2cccc(C(F)(F)F)c2)cc1C=Nc1ccc(N2CCOCC2)cc1,0,36,0,0,66
O=c1oc(-c2ccc([N+](=O)[O-])cc2)nc2ccc(O)cc12,100.0,0,95.4,0,95.1
